# Laboratory results as given in PubChem BioAssay AID1851 (National Center for Advancing Translational Sciences (NCATS), 2009).
# Out of some 16,000 compounds screened, about 5,100 (32%) were called active. Inconclusive results (about 25%) are left out. Calls follow the shape of the dose curve; as a rule, active = well fitted curve in the direction sought with a large enough effect; inconclusive = small, poorly fitted or top-dose-only effect, or effect the other way; inactive = no such curve, though single readings can be large or run the other way. The list shows a part of the results.
# Target: Cytochrome P450 3A4 (Homo sapiens) (UniProt P08684)
# Sequence (P08684 whole entry, looked up): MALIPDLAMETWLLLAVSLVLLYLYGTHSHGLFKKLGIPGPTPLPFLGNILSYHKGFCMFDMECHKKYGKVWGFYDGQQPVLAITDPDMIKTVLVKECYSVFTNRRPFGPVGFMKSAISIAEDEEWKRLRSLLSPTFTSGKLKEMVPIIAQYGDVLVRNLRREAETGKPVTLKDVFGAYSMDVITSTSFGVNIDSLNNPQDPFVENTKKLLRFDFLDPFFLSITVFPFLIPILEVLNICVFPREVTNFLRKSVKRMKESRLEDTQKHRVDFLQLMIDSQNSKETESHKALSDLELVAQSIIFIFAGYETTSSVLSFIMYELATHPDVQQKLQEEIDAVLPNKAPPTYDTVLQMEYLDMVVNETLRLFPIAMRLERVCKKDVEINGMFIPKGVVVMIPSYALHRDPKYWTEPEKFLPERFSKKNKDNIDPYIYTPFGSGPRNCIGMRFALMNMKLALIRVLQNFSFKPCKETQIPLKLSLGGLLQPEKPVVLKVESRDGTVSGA
# Assay: Cytochrome panel assay with activity outcomes
# Settings: recombinant CYP, pro-luciferin dealkylation, luminescence, p450-cyp3a4; series mostly up to 57.1 µM; activity, negative = inhibition: at the top concentration
# % is scaled to controls: 0 for no effect and ±100 for the full control effect.
Compound,"activity, negative = inhibition",AC50
CCc1ccc(N(C(=O)c2csnn2)C(C(=O)NC(C)(C)C)c2ccncc2)cc1 (centres undefined),–,3.98 µM (active)
COc1ccc(CNc2ncnc3ccc(-c4ccc(C(=O)N(C)C)cc4)cc23)c(OC)c1,–,2.51 µM (active)
CC1=C[N+](=O)c2ccccc2[N+]1=O,-3.77% [at 11.4 µM] (inactive),–
CCOC(=O)C(=CNc1ncccc1C)C(=O)OCC,–,12.6 µM (active)
O=S(=O)(c1ccccc1)N1CCC2(CC1)CN(Cc1ccccc1)C2,11.6% (inactive),–
CC(C)OC(=O)CC12CN(C)CC(CC(=O)OC(C)C)(CN(C)C1)C2=O,15.3% [at 2.29 µM] (inactive),–
O=C(CSc1nc2ccccc2o1)Nc1ccccc1N1CCCCCC1,–,3.98 µM (active)
C(/C=C/c1ccco1)=N/N1CCN(c2ccccc2)CC1,7.59% (inactive),–
COc1ccccc1CN1CCC2(CC1)CCN(C(=O)c1c(C)noc1C)CC2,-14.3% (inactive),–
COc1ccc(NC2=NCC(=O)N2Cc2cccs2)cc1,–,14.1 µM (active)
COCCNC(=O)COC(=O)/C=C/c1cnc2ccccc2n1,-3.34% [at 2.29 µM] (inactive),–
O=C(O)c1c[nH]c2cc(OCc3ccccc3)ccc2c1=O,-10.2% [at 11.4 µM] (inactive),–
CCOC(=O)c1[nH]c(C)c(C(=O)OCC(=O)N2c3ccccc3CC2C)c1C (centres undefined),-26.3% [at 2.29 µM] (inactive),–
O=C(/C=C\c1ccc(O)c(O)c1)OCCc1ccccc1,–,15.8 µM (active)
O=C(CCN1CCOCC1)Nc1ccc(F)cc1F,-14.9% [at 11.4 µM] (inactive),–
Cc1ccc2cc3cc(C(=O)N4CCCCC4C)oc3nc2c1 (centres undefined),–,12.6 µM (active)
CC(=O)c1cc2c(cc1NC(=O)c1c(-c3ccccc3)noc1C)OCO2,–,1.58 µM (active)
COc1ccc(CNc2nc(-c3cccc(C#N)c3)nc3ccccc23)c(OC)c1,–,2.51 µM (active)
Cc1cnc(CNc2ncnc3ccc(-c4ccccc4Cl)cc23)cn1,–,2.51 µM (active)
Cc1cc(Cl)nc(NC(=O)CSc2ccc(Cl)cc2)n1,-7.2% [at 11.4 µM] (inactive),–
Nc1nnc(C(c2ccccc2)c2ccccc2)s1,13.5% (inactive),–
O=C1Nc2ccc(F)cc2C12Nc1ccccc1-c1nnc(SCc3ccccc3F)nc1O2 (centres undefined),–,15.8 µM (active)
O=C1C2C3C=CC(C3)C2C(=O)N1/N=C/c1cn(Cc2ccccc2)c2ccccc12 (centres undefined),-22.4% [at 11.4 µM] (inactive),–
N#C/C(=C/c1cccc(C(F)(F)F)c1)c1nc(CCN2C(=O)c3ccccc3C2=O)cs1,–,5.01 µM (active)
CC(=O)c1cnc2cc(C)nn2c1C,27% (inactive),–

Compound,"activity, negative = inhibition",AC50
CCN1C(=O)[C@H]2[C@H]3[C@H](O)[C@H](O)C/C(=N/O[C@@H](C)c4cn([C@H]5COC[C@H]5O)nn4)[C@@H]3CC[C@@H]2C1=O,-18.4% [at 11.4 µM] (inactive),–
O=C(c1ccccc1)c1nc2ccccc2n(CCCn2c(=O)c(C(=O)c3ccccc3)nc3ccccc32)c1=O,–,1.41 µM (active)
Cc1cccc2cc(CN(Cc3ccccc3)C(=O)c3cccc(F)c3)c(Cl)nc12,–,8.91 µM (active)
COC(=O)[C@@]1(Cc2ccc(F)cc2)[C@@H]2[C@@H](CC(=O)[C@H]2CC(=O)C(=O)N(C)C)CN1C(=O)c1ccccc1,–,6.31 µM (active)
COc1ccccc1CCn1c(=O)c(-c2ccccc2)nc2cncnc21,–,3.98 µM (active)
CN1CCN(NC(=O)c2cccc(F)c2)CC1,-1.37% (inactive),–
COc1ccc(S(=O)(=O)NNC(=O)C2Cc3c(ccc4ccccc34)O2)cc1 (centres undefined),–,10 µM (active)
COc1ccc(NC(=O)CCSc2cc(C)c3ccccc3n2)cc1,–,3.98 µM (active)
Cc1cc(N2CCOCC2)nc(SCc2ccc(Cl)cc2Cl)n1,–,2.24 µM (active)
COc1ccc(Cc2nnc(NC(=O)c3ccco3)s2)cc1,13.7% (inactive),–
O=C(c1cccc(F)c1)N1CCC2(CCCN(c3ncccn3)C2)CC1,-1.46% (inactive),–
COC(=O)N1CCC[C@@]2(CCN(C(c3ccccc3)c3ccccc3)C2)C1,-29.5% (inactive),–
CCOC(=O)C(C)(C)[C@H](O)C(C)C,2.08% [at 11.4 µM] (inactive),–
COc1cccc(NC(=O)c2oc3ccccc3c2NC(=O)c2ccc3c(c2)OCO3)c1,–,1.78 µM (active)
CCN(CCO)C[C@H]1CCC[C@H]2CCCC[C@@H]21,-20% [at 11.4 µM] (inactive),–
COCCn1c(=O)c(-c2cc(F)cc(F)c2)nc2cnc(N(C)C)nc21,14.1% (inactive),–
COc1cc(C(=O)NCc2cccc3ccccc23)cc(Cl)c1OC,–,10 µM (active)
O=C1c2ccccc2C(=O)c2c(NC3CCCCC3)ccc(Nc3ccc(S(=O)(=O)O)cc3)c21,-21.4% [at 11.4 µM] (inactive),–
Cc1cc(Cl)ccc1Oc1ncc(-c2ccc(Cl)cc2)cn1,–,7.08 µM (active)
COc1cc2c(cc1C(F)(F)F)N(C(=O)Nc1cc(F)cc(-c3cccnc3)c1)CC2,–,2.51 µM (active)
COc1ccccc1CNc1ncnc2ccc(-c3cccnc3)cc12,–,2 µM (active)
CCOC(=O)c1ccc(NC(=O)C2(c3ccc(OC)cc3)CCOCC2)cc1,-2.41% [at 2.29 µM] (inactive),–
CCC[C@H](Sc1nc(N)nc2nc[nH]c12)C(=O)O,-4.34% [at 11.4 µM] (inactive),–
COc1ccc(CNc2nc(-c3cccc(NS(C)(=O)=O)c3)nc3ccccc23)c(OC)c1,–,2.51 µM (active)
c1ccc2c(c1)ncn2-c1ccc(-c2ccnc(-c3ccncc3)n2)cc1,–,0.501 µM (active)

Compound,"activity, negative = inhibition",AC50
COCCNc1nc(-c2cccc(OC)c2)nc2ccccc12,–,5.01 µM (active)
CCn1nnnc1SCC(=O)c1ccc2c(c1)OCCO2,-31% (inactive),–
CCOC(=O)c1ccccc1N/C=C1\CCCCC1=O,-9.45% [at 11.4 µM] (inactive),–
O=C1c2ccccc2-c2n[nH]c3cccc1c23,–,3.98 µM (active)
CCCOC(=O)c1ccc(NC(=O)c2cn(CC)c3nc(C)ccc3c2=O)cc1,-9.88% (inactive),–
O=C(O)C1C2CCC(C2)C1C(=O)NCc1ccco1 (centres undefined),–,inactive
CC(=O)c1ccc(NC(=O)C2(c3ccccc3)CCOCC2)cc1,-28.3% (inactive),–
c1ccc(Nc2ncncc2-c2ccoc2)cc1,–,2 µM (active)
CN1CCN(c2ncc3nc(-c4cccc(C#N)c4)c(=O)n(Cc4ccc(F)cc4)c3n2)CC1,–,20 µM (active)
Cn1c(CC(=O)Nc2ccc(Cl)c(Cl)c2)nnc1SCC(=O)N1CCN(c2ccccc2)CC1,–,1.58 µM (active)
O=C(Oc1ccccc1)N1CCC2(CCCN(c3ncccn3)C2)CC1,-28.9% (inactive),–
c1ccc2c(-n3ccnc3)nc(-c3ccoc3)nc2c1,–,0.2 µM (active)
CC(=O)N1CCC2(CCCN(Cc3ccccc3)C2)CC1,-11.8% (inactive),–
CCOC(=O)c1cn(-c2nc(-c3ccc(Cl)cc3)cs2)c2c(F)c(N3CC(C)OC(C)C3)c(F)cc2c1=O (centres undefined),-1.76% (inactive),–
O=C(O)C1(C(=O)O)CCN(S(=O)(=O)c2ccccc2)CC1,-12.3% [at 11.4 µM] (inactive),–
O=c1nc(-c2ccccc2)n(-c2ccccc2)c2ncccc12,-9.32% (inactive),–
CCN(CC)CCN1C(=O)c2cccc3cc(N)cc(c23)C1=O,-14.7% [at 11.4 µM] (inactive),–
Cc1cccc(NC(=O)c2onc3c2CCCC3)c1C,-26.3% (inactive),–
Cn1cc(-c2nc3cnc(N4CCNCC4)nc3n(C)c2=O)c2ccccc21,–,20 µM (active)
Cc1ccc2nc(NC(=O)CSCC(=O)OCC(=O)c3ccc(Br)cc3)sc2c1,–,10 µM (active)
COc1ccccc1CN1CCCC2(CCNCC2)C1,-16.5% (inactive),–
O=C(O)CNCCc1ccccc1,-11.1% [at 11.4 µM] (inactive),–
CC(C)=CCC/C(C)=C/CO/N=C1/C[C@@H](O)[C@@H](O)[C@@H]2[C@@H]3C(=O)N(Cc4ccc5c(c4)OCO5)C(=O)[C@H]3CC[C@H]12,–,1.58 µM (active)
c1ccc(CCNc2ccccn2)nc1,-14.6% [at 11.4 µM] (inactive),–
CCOC(=O)COc1c(C=O)cc(Br)cc1OC,-7.04% (inactive),–

Compound,"activity, negative = inhibition",AC50
COc1ccc2[nH]cc(CCNc3ccnc(-c4ccc(C(=O)N(C)C)cc4)n3)c2c1,–,3.16 µM (active)
CN1CC(c2ccccc2)C2(COc3ccccc3C2=O)C12C(=O)Nc1ccccc12 (centres undefined),–,3.98 µM (active)
OC[C@@H](O)CNc1ncnc2ccccc12,3.9% [at 11.4 µM] (inactive),–
CCN(CC)C(=O)C(=O)N/N=C/c1cccc(Br)c1,-20.6% (inactive),–
CN1CCN(c2ccnc(-c3cccc(NS(C)(=O)=O)c3)n2)CC1,–,25.1 µM (active)
COc1ccc(NC(=O)c2ccc(COc3ccccc3)o2)cc1,–,22.4 µM (active)
O=C(COc1ccc([N+](=O)[O-])cc1)NCc1ccccc1,-8.35% (inactive),–
N[C@@H](CSC(=O)c1ccccc1)C(=O)O,-4.21% [at 11.4 µM] (inactive),–
CCc1cccc2c(-c3ccccc3)c3c(nc12)OCC3,-68.4% (inactive),–
COC(=O)c1c(-c2cc(OC)c(OC)c(OC)c2)c2ccnc(OCc3ncccn3)c2c(=O)n1Cc1ccnc(C)c1,–,15.8 µM (active)
COc1ccccc1CCn1c(=O)c(-c2cc(F)cc(F)c2)nc2cncnc21,–,0.398 µM (active)
COc1ccc(C2=CSC(/N=C/c3ccc(F)cc3)=NN2)cc1,0.425% [at 2.29 µM] (inactive),–
CC(=O)Nc1ccc2c(c1)OCCOCCOc1cc(NC(C)=O)ccc1OCCOCCOCCO2,-17.9% (inactive),–
CO[C@]1(NC(=O)[C@H](C(=O)O)c2ccc(O)cc2)C(=O)N2C(C(=O)O)=C(CSc3nnnn3C)CO[C@H]21,5.89% [at 25.6 µM] (inactive),–
C[C@@H]1C(=O)N(C)C(=O)c2nc[nH]c21,-3.89% (inactive),–
NCC[C@H](N)C(=O)O,-6.61% [at 11.4 µM] (inactive),–
Cc1ccc(CN2C(=O)CCC2C(=O)NCc2cccnc2)cc1 (centres undefined),–,2.24 µM (active)
CCc1cc2c(=O)c(-c3cnn(-c4ccccc4)c3)coc2c(CN2CCOCC2)c1O,12.2% [at 11.4 µM] (inactive),–
FC(F)(F)c1ccccc1-c1nc(NC2CC2)c2ccccc2n1,–,3.16 µM (active)
CCOC(=O)c1cnc(N(C)C)nc1SC(=N)N,-4.2% [at 11.4 µM] (inactive),–
OC1CC2CC[C@H](C1)N2CCCN1c2ccccc2Sc2ccc(Cl)cc21 (some centres undefined),-4.29% [at 11.4 µM] (inactive),–
COc1ccc(S(N)(=O)=O)cc1C(=O)NCCCN1CCN(c2ccc(C)cc2)CC1,1.35% [at 2.29 µM] (inactive),–
O=C(O)CSc1sc(=S)sc1SCC(=O)O,–,11.2 µM (active)
Cc1sc(NC(=O)c2ccccc2)c(C(=O)NCCN(C)C)c1C,-2.43% (inactive),–
